# tim10-1 inh = inhibits growth of tim10-1 mutant yeast | actives 2.2% (n = 330,000) | S. cerevisiae tim10-1 ts strain growth, BacTiter-Glo, 24 h | inhibition, % at 20 µM;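 active means inhibition of at least 40%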;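 further: mutant grown at 25 °C; 0% = DMSO wells with yeast and 100% = wells holding no yeast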
# TIM10 inh = growth inhibitors of TIM10 yeast strain. inhibition, % at 10 µM. S. cerevisiae TIM10 strain growth, BacTiter-Glo luminescence, 24 h. actives 1.4% (n = 330,000);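 active means inhibition of 40% or more at the single tested concentration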;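 further: wild-type TIM10 isogenic control strain grown at permissive 25 °C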
# Mot1-301 SUMO = SUMOylation pathway inhibition by Mot1-301 growth rescue | S. cerevisiae Mot1-301 growth rescue, ATP luminescence, 38.5C; percent above DMSO median, 100 means doubled | AID 2716 | growth rescue, % at 18.8 µM | actives 1% (n = 320,000);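 active means every valid replicate shows activation above 250% relative to neutral control wells; inactive means the rest, any valid replicate at or below 250%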;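 further: OY570 slx delta 5 strain wells were the positive control but not used for scaling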
# PfHsp90 set2 = reduces growth (ATP signal) of yeast expressing P. falciparum Hsp90 | S. cerevisiae expressing PfHsp90, BacTiter-Glo ATP, 48 h; yeast lacking PDR1 and PDR3 efflux regulators | inhibition, % at 9.4 µM | actives 0.32% (n = 310,000) | AID 504621;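 active means every replicate shows inhibition above about 80%, whatever the replicate mean, limit read from the data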;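 further: 0% = DMSO neutral controls and 100% = 20 µM radicicol positive controls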
# tim23-1 inh = tim23-1 yeast growth inhibition | S. cerevisiae tim23-1 growth, BacTiter-Glo luminescence, 24 h | actives 1.3% (n = 330,000) | inhibition, % at 20 µM | AID 463212;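 active means growth inhibition of the mutant yeast at or above 50%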;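 further: temperature-sensitive mutant grown at 25 °C; plate controls were DMSO-treated mutant yeast for no effect and medium wells lacking yeast for full effect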
# tim23-1 conf = confirmation of tim23-1 mutant yeast growth inhibitors | shares compounds with tim23-1 inh | S. cerevisiae tim23-1 growth, BacTiter-Glo luminescence, 24 h | inhibition, % at 20 µM | actives 83% (n = 4,400);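 active means inhibition above about 39% in either of two replicate wells at 20 µM, limit read from the data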;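 further: temperature-sensitive tim23-1 mutant grown at 25 °C; 0% = DMSO wells with yeast and 100% = medium wells without yeast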
# Numbers without * were called inactive; x = not tested or not shown. The list is not random: actives were taken first. Their share in the collection is about 4.4%.
SMILES,tim10-1 inh,TIM10 inh,Mot1-301 SUMO,PfHsp90 set2,tim23-1 inh,tim23-1 conf
CCOc1ccccc1NC(=O)COC(=O)CN1C(=O)NC(C)(C)C1=O,13,6,1,4,-2,x
COc1ccc(CCNC(=O)CCOc2ccc(C(C)(C)C)cc2)cc1OC,16,-1,-9,-17,26,x
COc1cccc(/C=C2\SC(=S)N(NS(=O)(=O)c3ccccc3)C2=O)c1OC,36,11,-1,0,29,x
COC(=O)c1ccc(-c2ccc(C(c3c(C)[nH][nH]c3=O)c3c(C)[nH][nH]c3=O)o2)cc1,0,-6,-7,7,57*,37*
Oc1ccc(-c2csc(-c3ccccc3)n2)cc1O,7,-39,40,-7,58*,-10
CCc1ccc(NC(=O)Nc2ccsc2C(=O)OC)cc1,31,12,-11,14,56*,57*
Cc1ccn2c(=O)nc(SCC(=O)NC3CCCC3)nc2c1,-15,-12,190,x,-2,x
N/C(=N\OC(=O)CCC1CCCC1)c1ccncc1,11,13,-9,-6,3,x
CCOc1ccc(N(CC(=O)N2CCN(Cc3ccccc3)CC2)S(C)(=O)=O)cc1,23,14,226,13,-1,x
Cc1[nH][nH]c(=O)c1C(c1ccc(-c2cccc(Cl)c2)o1)c1c(C)[nH][nH]c1=O,3,-19,-16,11,78*,62*
NS(=O)(=O)c1ccc(Sc2ccc3c(c2)CCC3)nc1,12,-6,51,-47,11,x
Cn1c(=O)c2c(SCc3cccnc3)nc(C3CC3)nc2n(C)c1=O,21,13,303,0,50*,42*
COc1ccc(/C(N)=N/OC(=O)CCc2ccccc2)cc1OC,9,18,-3,19,-1,x
COc1ccc(S(N)(=O)=O)cc1C(=O)OCCCC(=O)c1ccccc1,-7,-10,0,2,-7,x
COc1ccc(N2CCN(c3nc4cc(C)ccc4cc3C=O)CC2)cc1,-19,25,126,26,52*,45*
CCOC(=O)c1cn(-c2ccccc2)nc1-c1ccncc1,38,35,18,-57,51*,46*
Cc1cc(C(=O)N/N=C/c2ccc([N+](=O)[O-])s2)n[nH]1,-12,7,-10,5,48,x
CC(C)C(=O)Nc1ncc(Cc2cccc(Cl)c2)s1,38,31,-13,-55,55*,40*
Cc1ccc(NC(=O)C(=O)Nc2ccc(C)cn2)nc1,-13,9,10,-9,5,x
COc1ccc(C(=O)NCCS(=O)(=O)NCc2ccccc2OC)cc1,6,-11,-10,-10,13,x
Oc1ccc(/C=N/N(c2ccccc2)c2ccccc2)cc1O,31,21,21,1,68*,45*
Cc1ccc(C(=O)CCC(=O)OCC(=O)NNC(=O)c2ccc([N+](=O)[O-])cc2)cc1,-6,-8,10,28,-3,x
COc1ccc(OC)c(-c2csc(NC(=O)Cc3cc(OC)c(OC)c(OC)c3)n2)c1,-2,12,-5,-15,5,x
O=C(NC(=S)NC1CCCCC1)c1ccccc1,33,29,34,-22,62*,56*
COc1ccc(Cl)cc1NC(=O)CN(C)C1CCCCC1,14,24,4,9,6,x
SMILES,tim10-1 inh,TIM10 inh,Mot1-301 SUMO,PfHsp90 set2,tim23-1 inh,tim23-1 conf
CCc1ccc(C2CC(=O)NC(SCC(=O)OC(C)C)=C2C#N)cc1 (stereo unspecified),32,12,-14,15,55*,57*
N#C/C(=C\c1ccc(Cl)cc1)C(=O)NC1CC1,34,24,6,-3,56*,52*
C/C(=N\OCC(=O)N/N=C/c1ccccc1O)c1cccs1,15,30,15,x,56*,57*
Cc1csc2nc(O)c(C(=O)NCc3ccc4c(c3)OCO4)c(=O)n12,35,39,4,0,75*,73*
Cc1ccccc1NS(=O)(=O)c1nnc(NC(=O)CC(C)C)s1,4,9,7,-17,5,x
COC1=CC(=O)c2ccccc2C1=O,38,25,x,-3,78*,79*
CNC(=S)N/N=C/c1c(C)nn(-c2ccccc2)c1Cl,27,2,15,15,11,x
Cc1ccc(-c2nnc(N3CCN(C(=O)CN4C(=O)c5ccccc5C4=O)CC3)c3ccccc23)cc1,9,-13,80,-6,-28,x
O=C(CCC(NC(=O)OCc1ccccc1)C(=O)OCc1ccccc1)NCC(=O)OCc1ccccc1 (stereo unspecified),19,14,-4,4,20,x
CCC(=O)Nc1ccc(NC(=O)c2cc3ccccc3o2)cc1,1,6,13,-13,30,x
Cc1cc2cc(CNC(=O)c3ccc(C)c([N+](=O)[O-])c3)ccc2[nH]1,38,8,1,162*,62*,56*
N#Cc1nc(-c2cccs2)oc1NCc1ccc(Cl)cc1,24,23,10,10,51*,55*
Cc1cccc(/C(N)=N/OC(=O)Cc2cccs2)c1,19,4,231,18,22,x
O=C(CS(=O)(=O)c1ccccc1)Nc1ncc([N+](=O)[O-])s1,-9,6,-12,-16,1,x
CCOc1ccc2c3c(c(=O)oc2c1OCC)CCCC3,39,20,8,x,52*,39*
CCCc1cc(C(=O)NNC(=S)NC2CCCCC2)cs1,2,13,335,-20,21,x
Oc1ccc(Br)cc1C=Nc1cccn2cc(-c3ccccc3)nc12,29,4,-6,11,54*,54*
CC(=O)Nc1ccc(C(=O)OCCCOC(=O)c2ccc(NC(C)=O)cc2)cc1,3,-2,196,-9,8,x
O=c1cc(-c2cccc(Br)c2)nc(-c2ccccc2F)o1,30,21,-5,-7,63*,57*
O=Cc1cccnc1SCc1ccccc1,17,15,22,-7,57*,61*
COc1ccc(C(C(=O)NC(C)(C)C)N(C(=O)CCC(=O)Nc2cc(C)on2)c2ccccc2F)cc1 (stereo unspecified),1,9,5,9,19,x
COc1ccc(S(=O)(=O)N2CCN(Cc3cccc(Cl)c3)CC2)cc1,26,26,x,16,51*,53*
COc1ccc(C2CC(c3ccccc3)=NN2c2ccc(Cl)c(C(=O)O)c2)cc1 (stereo unspecified),10,8,0,-31,21,x
CCOC(=O)N1CCC(NC(=O)c2oc3c(C)c(C)ccc3c2C)CC1,37,30,0,-4,60*,58*
O=[N+]([O-])c1cc(Br)c(Nc2ccccc2)c([N+](=O)[O-])c1,21,7,91,120*,54*,-22
